In all, about 46,000 compounds went through this assay and about 900 (2%) were called active. Inconclusive results (about 1%) are left out. Cut-off read from the data, not from the text of the source: active = ROS induction above about 79% (passing the limit was not always enough); inconclusive = no clear call, values can overlap the other calls. This excerpt belongs to a sample that is enriched for actives.

The nature of the assay: ROS inducers in U2OS cancer cells, primary screen, cell-based, H2DCF-DA fluorescence (AID 624156).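 Note: 0% = DMSO vehicle median and 100% = reference compound median.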 The following applies: at 10 µM, hits give high values.
`C[C@@H]1CN([C@@H](C)CO)C(=O)c2cc(NC(=O)CCCN(C)C)ccc2O[C@H]1CN(C)Cc1ccccc1`: the ROS induction (% of piperlongumine) was -15.8% (inactive). The same measure for `CC(C)(C)NC(=S)N1CCn2cccc2C1c1ccccc1F` (configuration not stated): 2.09% (inactive); for `C[C@@H]1CN([C@H](C)CO)C(=O)c2cc(NC(=O)NC3CCCCC3)ccc2O[C@H]1CN(C)S(C)(=O)=O`: -3.72% (inactive). The same measure for `C[C@@H]1CN([C@H](C)CO)C(=O)c2cccc(NS(=O)(=O)c3ccc(F)cc3)c2O[C@H]1CN(C)Cc1ccc(Oc2ccccc2)cc1`: 102% (active); for `CCCC(O)C#Cc1cnc2c(c1)C(=O)N([C@H](C)CO)C[C@H](C)[C@H](CN(C)Cc1ccc(F)cc1)O2` (some centres not stated): 94.3% (active).

In the case of `C[C@@H]1CN([C@@H](C)CO)C(=O)c2cc(NC(=O)Cc3ccccc3)ccc2O[C@H]1CN(C)Cc1ccc(Cl)c(Cl)c1`, the ROS induction (% of piperlongumine) was 44.7% (inactive). In the case of `Cn1c(COc2ccc(C(C)(C)c3ccccc3)cc2)n[nH]c1=S`, the ROS induction (% of piperlongumine) was -8.56% (inactive). Regarding `Cc1ccccc1NC(=O)NC(=O)CC#N`, the ROS induction (% of piperlongumine) is -16.4% (inactive). Consider `C[C@H](CO)N1C[C@H](C)[C@H](CN(C)C(=O)Nc2ccc(C(F)(F)F)cc2)Oc2ccc(NS(=O)(=O)c3cn(C)cn3)cc2CC1=O`, for which the ROS induction (% of piperlongumine) was 125% (active). The same measure for `Cc1ccc(S(=O)(=O)N(CC(=O)Nc2ccc3c(c2)OCCO3)C2CCCCC2)cc1`: 7.86% (inactive). With `COc1ccc(C=Nc2ccc(C(C)(C)C)cc2)cc1`, the ROS induction (% of piperlongumine) is -6.06% (inactive). For `CN1CCN(CC(O)COc2ccc3ccccc3c2)CC1` (configuration not stated), the ROS induction (% of piperlongumine) was -2.48% (inactive). As for `N#CC(C(=O)Nc1cccc(C(F)(F)F)c1)=C1CCCCCC1`, the ROS induction (% of piperlongumine) was 14.7% (inactive). Regarding `COCCOC(=O)N1C(=O)[C@@]2(c3cc(C#CCNC(N)=O)ccc31)[C@H](C(=O)N1CCN(c3ncccn3)CC1)[C@H]1C(=O)O[C@H](c3ccccc3)[C@H](c3ccccc3)N1[C@@H]2c1ccccc1OCCO`, the ROS induction (% of piperlongumine) is 19.5% (inactive).

Regarding `C[C@@H]1CN([C@H](C)CO)C(=O)Cc2cc(NC(=O)Cc3ccccc3)ccc2O[C@H]1CN(C)Cc1ccc(Oc2ccccc2)cc1`, the ROS induction (% of piperlongumine) was 58.8% (inactive). Next, `Cc1nc2ccccn2c1-c1ccnc(SCC(=O)c2ccc(Cl)cc2)n1`: 102% (active).

On to `C[C@@H]1CN([C@H](C)CO)C(=O)c2cccc(NS(=O)(=O)c3ccc(Cl)cc3)c2O[C@@H]1CN(C)Cc1ccc(Oc2ccccc2)cc1`, for which the ROS induction (% of piperlongumine) is 16.8% (inactive). Next, `COC(=O)C(CC#Cc1ccc2c(c1)[C@]1(C(=O)N2)[C@H](c2ccccc2OCCO)N2[C@H](c3ccccc3)[C@H](c3ccccc3)OC(=O)[C@H]2[C@@H]1C(N)=O)C(=O)OC`: 447% (active); `COc1ccc(NC(=S)NCC(c2ccccc2)c2c[nH]c3ccccc23)cc1` (configuration not stated): 4.82% (inactive); `O=C1c2ccccc2S(=O)c2ccccc2S(=O)(=O)N1Cc1ccccc1` (configuration not stated): 205% (active). The same measure for `CC1CC(NC(=S)N(C)C)CC(C)(C)C1` (configuration not stated): -10.5% (inactive); for `Cc1cc(Nc2ccc(Cl)cc2)c2ccccc2n1`: 6.49% (inactive); for `O=C(CSc1nc(-c2cccs2)cc(C(F)(F)F)n1)OCCCc1ccccc1`: 1.26% (inactive). Turning to `C=CCn1c2ccccc2c2nnc(SCC(=O)N3c4ccccc4Sc4ccccc43)nc21`, the ROS induction (% of piperlongumine) was 11.2% (inactive). On to `CCC(C(=O)Nc1ccc(OC)c(OC)c1)n1c(C)c2cnn(-c3ccccc3)c(=O)c2c1C` (configuration not stated), for which the ROS induction (% of piperlongumine) was 6.12% (inactive). As to `COC(=O)C1=C[C@@H](O)[C@@H](O)[C@H](O[C@@H]2O[C@H](CO)[C@@H](O)[C@H](O)[C@H]2OC(=O)/C=C/c2ccccc2)C1`, the ROS induction (% of piperlongumine) was -5.34% (inactive). In the case of `COc1ccc(S(=O)(=O)N(C)C)cc1`, the ROS induction (% of piperlongumine) is -6.36% (inactive). On to `O=C(CCc1nc(-c2ccccc2Cl)no1)Nc1ccccc1[N+](=O)[O-]`, for which the ROS induction (% of piperlongumine) was -1.7% (inactive). The same measure for `C[C@@H]1CCCCO[C@@H](CN(C)S(=O)(=O)c2cccs2)[C@@H](C)CN([C@H](C)CO)C(=O)c2cc(NC(=O)Nc3ccc(F)cc3)ccc2O1`: 55.6% (inactive); for `CC1CCN(C(=O)CCNS(=O)(=O)c2cccc3nsnc23)CC1`: -19.6% (inactive); for `CCn1c2ccccc2c2nnc(SCC(=O)O)nc21`: -16.9% (inactive).

In the case of `Cc1nnc(SCc2cc(=O)[nH]c(N3CCN(Cc4ccccc4)CC3)n2)s1`, the ROS induction (% of piperlongumine) is -2.67% (inactive). Take `CC1CCCC(C)N1C(=O)c1cc2c(s1)-c1ccccc1OC2` (configuration not stated): the ROS induction (% of piperlongumine) is -1.02% (inactive). The same measure for `C[C@@H]1CCCCO[C@H](CN(C)Cc2ccncc2)[C@@H](C)CN([C@H](C)CO)C(=O)c2cc(NS(C)(=O)=O)ccc2O1`: -7.81% (inactive); for `COCc1cc(C)nc2sc(C(N)=O)c(N)c12`: 10.2% (inactive). Consider `CCC/C=C/C(=O)OC1C(O)C23C(O)OC4(CCC5C6(C)CCC(OC7OC(C(=O)O)C(O)C(OC8OC(CO)C(O)C(O)C8OC8OC(C)C(O)C(O)C8OC8OCC(O)C(O)C8O)C7OC7OC(CO)C(O)C(O)C7O)C(C)(C)C6CCC5(C)C4(C)CC2OC(C)=O)C3CC1(C)C` (configuration not stated), for which the ROS induction (% of piperlongumine) is -31.6% (inactive). Regarding `COc1cccc(-c2cnc3c(c2)C(=O)N([C@H](C)CO)C[C@H](C)[C@H](CN(C)Cc2ccncc2)O3)c1`, the ROS induction (% of piperlongumine) is 32.7% (inactive). The same measure for `CCn1c(SCC(=O)c2ccc(OC)cc2)nnc1-c1ccccc1F`: -17.9% (inactive); for `CCOC(=O)/C(C#N)=c1/s/c(=C2/C=Cc3ccccc3N2CC)c(=O)n1CC`: 23.1% (inactive); for `CC(C)NC(=O)c1ccc2c(c1)N(Cc1ccccc1)C(=O)CS2`: -7.88% (inactive). With `Cc1cc(-c2cccs2)c2c(N)c(C(=O)c3ccccc3)sc2n1`, the ROS induction (% of piperlongumine) is 95.7% (active). The same measure for `CC(C)OC(=O)C1=c2s/c(=C\c3cccnc3)c(=O)n2C(N)=C(C#N)C1c1cccnc1` (configuration not stated): 104% (active); for `Cc1c(S(=O)(=O)Nc2ccc(Cl)cc2)sc2ccc(Cl)cc12`: -12.9% (inactive); for `O=C(c1cc([N+](=O)[O-])ccc1NCc1cccnc1)N1CCOCC1`: 1.17% (inactive). `CNC[C@H]1Oc2ccc(NS(=O)(=O)c3cn(C)cn3)cc2C(=O)N([C@@H](C)CO)C[C@@H]1C`: the ROS induction (% of piperlongumine) is 5.85% (inactive).

Turning to `COc1ccc(CNCC2(c3ccccc3)CCCC2)cc1`, the ROS induction (% of piperlongumine) is 4.91% (inactive). Next, `CC(=NCc1ccc2c(c1)OCO2)C1=C(O)c2ccccc2C1=O`: 3.64% (inactive).

The values are drawn from PubChem BioAssay AID624156 (Broad Institute, 2012).
